Results on 40 molecules are retold here after PubChem BioAssay (EPA / NIEHS).

Results filed as inconclusive are left out. The source made the active and inactive calls. The calls were made as follows: active = hit-call score of the fitted dose curve at least 0.9, where 1 is the maximum; inconclusive = response in the unintended direction; inactive = score below 0.9.

Sequence of Glyceraldehyde-3-phosphate dehydrogenase (Homo sapiens) (P04406 whole entry, looked up): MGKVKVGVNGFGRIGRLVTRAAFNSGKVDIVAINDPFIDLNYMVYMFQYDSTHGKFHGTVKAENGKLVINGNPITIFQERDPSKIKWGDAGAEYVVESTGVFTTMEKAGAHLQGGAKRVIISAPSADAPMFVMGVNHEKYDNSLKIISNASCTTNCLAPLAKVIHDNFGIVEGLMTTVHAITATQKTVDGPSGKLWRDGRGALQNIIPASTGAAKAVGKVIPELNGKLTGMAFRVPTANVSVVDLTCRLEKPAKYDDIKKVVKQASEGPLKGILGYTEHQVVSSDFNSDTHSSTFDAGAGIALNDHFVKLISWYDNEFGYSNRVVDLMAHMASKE

Read-out in this test: Glyceraldehyde-3-phosphate dehydrogenase (Homo sapiens) (UniProt P04406)
Put plainly: CLD_GAPDH_6hr: CellzDirect (CLD) Gene Expression Assay for Baseline Control (Glyceraldehyde 3-phosphate dehydrogenase) at 6 hours (AID 2283681).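 Also: active means increased signal relative to DMSO vehicle.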 The method, then:
CLD_6hr is a cell-based, multiplexed-readout assay that uses hepatocyte, a human liver primary cell, with measurements taken at 6 hours after chemical dosing in a 96-well plate.CLD_GAPDH_6hr is one of 16 assay component(s) measured or calculated from the CLD_6hr assay. It is designed to make measurements of mRNA induction, a form of inducible reporter, as detected with chemiluminescence signals by Quantitative Nuclease Protection Assay (qNPA) technology.Data from the assay component CLD_GAPDH_6hr was analyzed at the endpoint, CLD_GAPDH_6hr, in the positive analysis fitting direction relative to DMSO as the negative control and baseline of activity. Using a type of inducible reporter, gain-of-signal activity can be used to understand changes in the reporter gene as they relate to the gene GAPDH. Furthermore, this assay endpoint can be referred to as a secondary readout, because this assay has produced multiple assay endpoints where this one serves a background control function. To generalize the intended target to other relatable targets, this assay endpoint is annotated to the background measurement intended target family, where subfamily is baseline control.
Human hepatocyte cultures were treated daily for two consecutive days with fresh dosing solutions containing appropriate concentrations of the 320 ToxCast chemicals (chemical identities were blinded to CellzDirect and other ToxCast collaborators), vehicle control (0.2% DMSO), and positive control inducers as summarized in Table 1. Due to the large number of treatment groups and chemicals examined, the ToxCast chemicals were divided into two groups (spanning two independent cultures of hepatocytes from separate donor preparations (Hu778: ToxCast plates 1 and 2; Hu776: ToxCast plates 3 and 4). Each preparation of human hepatocyte cultures was treated with respective vehicle control, medium only control, set of six positive controls/reference chemicals for the five hepatic receptor pathways, and a subset of eight of the ToxCast chemicals (indoxacarb, pyrithiobac-sodium, norflurazon, cyhalofop-butyl, methomyl, thiram, acetochlor, and propiconazole). These replicate data, coupled with internal replicates designed within the blinded ToxCast chemical library, provided additional data to evaluate interindividual differences between hepatocyte preparations and their potential impact on chemical profiles.Cell morphology and integrity were evaluated using phase-contrast microscopy as an indicator of hepatocyte cell health (Tyson & Green, 1987). Cultures for each treatment group (i.e., media, vehicle [0.2% DMSO], positive control inducers [multiple concentrations], and the ToxCast chemicals [multiple concentrations]) were observed and cell morphology was assessed relative to vehicle control cultures at each harvest time point (0, 6, 24, or 48 h). […] Images were evaluated at the conclusion of the study to assess changes in cell integrity and account for the effects of chemical exposure on uncharacteristic changes in concentration-dependent gene expression profiles. The results from these determinations of apparent cytotoxicity were annotated (yes/no) alongside the corresponding qNPA data for reference.At the conclusion of each treatment period, hepatocyte cultures (96-well) were washed with 1 volume of HBSS, lysed by addition of 25 ul ArrayPlate lysis buffer (HTG, Tucson, AZ), and 70 ul/well of Denaturation Oil, denatured by incubation at 95C for 10 min, and frozen at approximately -70C until analysis by nuclease protection assay (qNPA) (Roberts et al., 2007). For qNPA analysis, cell lysates were thawed at 50C for approximately 30 min, qNPA probes were added, and samples were incubated at 95C for 10 min to begin the detection process by denaturing the target RNA, dissociating the duplexes and secondary structure hybridization. At the conclusion of the hybridization period, S1 nuclease reagent was added to each sample to digest all nonprotected nucleotides at 50C for 60-90 min. […]
With `COc1ccc(-c2ccccc2)cc1NNC(=O)OC(C)C`, the call was inactive. The same measure for `CCOP(=O)(OCC)Oc1nc(Cl)c(Cl)cc1Cl`: “inactive”; for `CC(C)(C)C(=O)C(Oc1ccc(Cl)cc1)n1cncn1` (stereo not given): “inactive”; for `O=P(O)(O)CCCl`: “inactive”.

Regarding `CC(C)N1C(=O)c2ccccc2NS1(=O)=O`, the outcome was inactive.

`N#Cc1c(Cl)cccc1Cl`: the outcome was inactive. Regarding `CSC(=O)c1c(C(F)F)nc(C(F)(F)F)c(C(=O)SC)c1CC(C)C`, the molecule was classed as inactive. For the molecule `CCOc1cc(C(C)(C)C)ccc1C1COC(c2c(F)cccc2F)=N1` (stereo not given), the outcome was inactive. Turning to `Nc1c(Cl)c(F)nc(OCC(=O)O)c1Cl`, the call was inactive. For `CCCCOCN(C(=O)CCl)c1c(CC)cccc1CC`, the outcome was inactive. The same measure for `CCNC(=O)NC(=O)C(C#N)=NOC`: “inactive”; for `CO/N=C(/C1=NOCCO1)c1ccccc1Oc1ncnc(Oc2ccccc2Cl)c1F`: “inactive”; for `CCNP(=S)(OC)O/C(C)=C/C(=O)OC(C)C` (stereo not given): “inactive”. Turning to `Cn1c(-c2ccccc2)cc(-c2ccccc2)[n+]1C`, the molecule was called inactive. For the molecule `CC(C)NC(=O)N1CC(=O)N(c2cc(Cl)cc(Cl)c2)C1=O`, the result was inactive. The same measure for `Nc1c(Cl)c(Cl)nc(C(=O)O)c1Cl`: “inactive”; for `O=C(O)c1c(Cl)ccc2cc(Cl)cnc12`: “inactive”. The same measure for `CS(=O)(=O)c1cc(C(F)(F)F)ccc1C(=O)c1cnoc1C1CC1`: “inactive”; for `CC(C)Oc1cccc(NC(=O)c2ccccc2C(F)(F)F)c1`: “inactive”. The same measure for `COP(=S)(OC)SCn1nnc2ccccc2c1=O`: “inactive”; for `N#CN=C1SCCN1Cc1ccc(Cl)nc1`: “inactive”; for `OC(c1ccc(Cl)cc1)(c1ccc(Cl)cc1)C(Cl)(Cl)Cl`: “inactive”.

`O=C1C2CC=CCC2C(=O)N1SC(Cl)(Cl)Cl` (stereo not given): the molecule was classed as inactive. The entry for `COP(=S)(OC)Oc1ccc([N+](=O)[O-])c(C)c1` is “inactive”. The same measure for `C=C(C)CN(CC)c1c([N+](=O)[O-])cc(C(F)(F)F)cc1[N+](=O)[O-]`: “inactive”; for `Clc1nc(Cl)nc(Nc2ccccc2Cl)n1`: “inactive”. The entry for `COCC(C)N(C(=O)CCl)c1c(C)csc1C` (stereo not given) is “inactive”. For `Cc1cnc(C2=NC(C)(C(C)C)C(=O)N2)c(C(=O)O)c1` (stereo not given), the outcome was inactive. The entry for `Clc1cccc(C(Cl)(Cl)Cl)n1` is “inactive”.

Take `CC(C)C1(C)N=C(c2ncccc2C(=O)O)NC1=O` (stereo not given): the molecule was called inactive.

As to `COC(=O)N(C(=O)N1CO[C@@]2(C(=O)OC)Cc3cc(Cl)ccc3C2=N1)c1ccc(OC(F)(F)F)cc1`, the outcome was inactive.

For `COP(=O)(OC)O/C(C)=C/C(=O)N(C)C`, the molecule was called inactive. The same measure for `CS(=O)(=O)c1ccc(C(=O)C2C(=O)CCCC2=O)c([N+](=O)[O-])c1`: “inactive”; for `C=CCOC(=O)C(C)(C)OC(=O)c1cc(-n2c(=O)cc(C(F)(F)F)n(C)c2=O)ccc1Cl`: “inactive”. As to `CCOc1nc(C(Cl)(Cl)Cl)ns1`, the molecule was classed as inactive.

For `Cc1ccc(N=CN(C)C=Nc2ccc(C)cc2C)c(C)c1`, the result was inactive. As to `CC1(C)CON(Cc2ccccc2Cl)C1=O`, the result was inactive. The entry for `CCCC(=NOCC)C1=C(O)CC(CC(C)SCC)CC1=O` (stereo not given) is “inactive”; for `COCc1cnc(C2=NC(C)(C(C)C)C(=O)N2)c(C(=O)O)c1` (stereo not given) it is “inactive”; for `O=c1n(Cl)c(=O)n(Cl)c(=O)n1Cl` it is “inactive”.
